Screening data deposited in PubChem by National Center for Advancing Translational Sciences (NCATS).
The sample as a whole holds a higher share of hits than the screen did.
Pf Dd2 growth: Plasmodium falciparum Dd2 growth inhibition | P. falciparum Dd2 growth, SYBR Green, 72 h | AID 1347417 | Potency, µM (series often up to 28.9 µM), without a hit: top-dose activity, negative = inhibition, usual class: inhibitors | 120,000 tested, 4.3% active; active = well fitted inhibition curve with a large enough effect;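 note: plate controls were DMSO vehicle for no effect and reference drug for full effect; nearly all actives have a fitted effect of over 65% in size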
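Infected erythrocytes (Dd2, 0.3% parasitemia, 2.5% hematocrit final) are added to compound in RPMI-1640/Albumax II medium, grown 72 h at 37C in low oxygen, then lysed with saponin/Triton-X containing SYBR Green and read by fluorescence.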
Starred values were filed as active, the others as inactive; i = inactive; [ ] = remark or other dose. Potency is the fitted concentration of half-maximal effect.

SMILES	Pf Dd2 growth
O=C1CN(C(=O)c2ccnc(-c3nnc4ccc(Nc5ccccc5)nn34)c2)CCN1	-9.3%[44.1 µM]
O=C(c1nccc2ccccc12)N1C[C@@H](CO)[C@H](c2ccccn2)C1	-12.1%
CC(=O)Nc1ccc(N(C(=O)Cn2nnc3ccccc32)C(C(=O)NCc2ccccc2)c2ccc(C)cc2)cc1 (configuration not stated)	11.2µM*
CCS(=O)(=O)c1c(Nc2cc(C)ccc2C)sc(C(=O)c2ccccc2)c1N	-21.4%
C=CCNC(=O)O[C@@H]1CC(C(=O)N[C@@H](Cc2ccc(OC)cc2)C(N)=O)=C[C@@H](NC(=O)c2ccc(OC)cc2)[C@H]1O	-2.3%
Cn1cnc(S(=O)(=O)N2CCC3(CC2)NCCc2c3[nH]c3ccccc23)c1	-8.3%
CN1CCCN(C(=O)c2ccncc2)c2ccccc21	i
O=C(NC1CCNCC1)C1CCN(c2nc(-c3ccccc3)nc3c2CCC3)CC1	-10.7%
Cc1ccc(Oc2c(C(F)(F)F)oc3c(CN4CCC(C)CC4)c(O)ccc3c2=O)cc1	1µM*
Cn1cnc(S(=O)(=O)N2CCC(c3noc(-c4ccccn4)n3)C2)c1 (configuration not stated)	11.7%[5.79 µM]
O=C1COC[C@H]([C@H](O)c2ccc(NC(=O)c3ccnc(Cl)c3)cc2)N1	15.6%[44.1 µM]
C=CCOC(=O)C1=C(C)N=C2SC=C(CC(=O)NCc3ccc(F)cc3)N2C1c1ccccc1C (configuration not stated)	3.16µM*
CCOc1ccccc1CN1CCC2(CCN(Cc3ccsc3)CC2)Oc2ccccc21	10µM*
CN(Cc1ccccc1)C(=O)Cn1c2c(c(=O)n1Cc1ccccc1)CCN(Cc1ccccc1)C2	7.0%
CCC(Cn1nnc2ccccc2c1=O)NC(=O)Nc1ccc(C)cc1 (configuration not stated)	17.5%
COc1ccc(C)cc1NC(=O)c1oc2ccc(S(=O)(=O)N(C)C3CCCCC3)cc2c1C	29.4%
O=C(NCc1cccs1)c1cc(-c2cccc(C(F)(F)F)c2)c2nncn2n1	2µM*
CCN1c2cc(C(=O)Nc3ccc(C)cc3)ccc2C(=O)N2CCCCC21 (configuration not stated)	i
N#Cc1ccccc1CN1CCCC(C(=O)NCc2ccccc2)CCNC(=O)CC1 (configuration not stated)	i
CS(=O)(=O)N1CCC(Oc2ccc(C(=O)NCCc3cnccn3)cc2Cl)CC1	-12.4%
COc1ccc(CCC(=O)N2CCCC2c2nc(C3CCOCC3)no2)cc1 (configuration not stated)	-6.2%
O=S(=O)(NCCn1cc(-c2cncnc2)nn1)c1ccc(Cl)cc1	6.3%
CC1=NOC2(CCN(C(=O)c3ccc(F)cc3)CC2)C1	-16.7%[44.1 µM]
COCC[C@]1(O)CCN(C(=O)CCCc2ccccc2)C[C@H]1C	-7.6%
C[C@@H]1CN(C2CCN(Cc3cnn(C)c3C3CC3)CC2)C[C@H](C)O1	1.2%
SMILES	Pf Dd2 growth
COc1ccc(OCc2nc(C)c(CCO)c(=O)n2CC(=O)Nc2ccccc2Cl)cc1	-1.0%
O=C1CC2(CCN([S+](=O)([O-])c3ccccc3)CC2)Oc2ccccc2N1	i
COCCn1cnc2ccc(N3CCCC3)nc2c1=O	-18.4%[44.1 µM]
CC1=C[C@@H](CNCc2ccccc2)[C@H](C(C)C)C[C@H]1Cc1nc2c(C)cccc2[nH]1	3.55µM*
COCc1nc(C2CCCN(C(=O)Cc3ccc(OC)cc3)C2)no1 (configuration not stated)	61.2%
CC(C)CNC(=O)C1c2ccccc2C(=O)N(C2CCCC2)C12CCCC2 (configuration not stated)	-25.6%
O=C(Nc1ccc([C@@H](O)[C@H]2COCC(=O)N2Cc2ccc(F)cc2)cc1)C1CCC1	i
COc1ccc(-c2nnc([C@H]3CCN(S(=O)(=O)Cc4ccccc4)C3)o2)cc1	10µM*
COc1ccc(NC(=O)Cn2cnc3sc(C)c(S(=O)(=O)N4CCN(C)CC4)c3c2=O)cc1Cl	9.9%
COc1ccc(-c2noc(-c3nnn(-c4ccc(C)cc4C)c3C)n2)cc1	24.6%
COc1ccc(C(=O)Nc2ccc3nc(N4CCCCC4)cc(C)c3c2)c(OC)c1	4.4%
COc1ccc(-c2nnc(C[C@@H]3C[C@@H](C(C)C)[C@H](CN4CCN(C)CC4)C=C3C)o2)cc1	i
O=C(Cc1ccccc1)N1CCC2(CNc3ccccc3[S+](=O)([O-])N2)C1 (configuration not stated)	i
COc1ccccc1S(=O)(=O)N1C[C@@H]2C(CN(C)C)[C@@H]2C1 (some centres not stated)	-18.8%
COC(=O)c1ccc2c(=O)n3nc(Nc4cc(OC)ccc4OC)sc3nc2c1	91.3%
CCOC(=O)C1CCN(C(=O)c2ccc3c(c2)sc2nc(-c4ccc(OC)cc4)cn23)CC1	i
O=C(NCCc1c[nH]c2ccccc12)[C@@H]1C[C@H]2C(=O)NCCCCCCN(C(=O)c3ccco3)[C@H]2C1	1.12µM*
